# PubChem BioAssay AID624331 (National Center for Advancing Translational Sciences (NCATS), 2012)
# Results filed as inconclusive are left out. Activity calls are given as the source filed them. Calls follow the shape of the dose curve; as a rule, active = well fitted activation curve with a large enough effect; inconclusive = small, poorly fitted or top-dose-only effect; inactive = no such curve, though single readings can be large or run the other way.
# Experiment: qHTS assay for re-activators of p53 using a Luc reporter: Hit Validation with no p53 Expressed; as to activity change, positive = activation: 0% is about no effect
# Conditions: p53-null cells, luciferase reporter counter-screen; series mostly up to 46.1 µM; activity change, positive = activation: at the top concentration
# In short: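 Counter-screen of primary hits in a cell line not transfected with p53, in Opti-MEM with 10% FBS; compounds at several concentrations (10 mM stock, 1:5; top 46.1 µM in well), 24 h at 37 deg C, 5% CO2. Luminescence read after 10 min with Amplite reagent.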
# Potency is read from the fitted curve at half-maximal effect.
SMILES,"activity change, positive = activation",Potency
CC(=O)c1cccc(NS(=O)(=O)N(C)C)c1,0.341% (inactive),
O=C(/C=C/Nc1ccccc1F)c1cccs1,40.9% (inactive),
Cc1cccc(-c2noc(CCC(=O)N3CCN(c4cc(C)ccc4C)CC3)n2)c1,-1.43% (inactive),
Cc1ccccc1C(=O)Nc1ccc(Br)cn1,27.2% (inactive),
O=C(O)/C=C/c1nc(-c2ccccc2)n2ccccc12,-22.9% (inactive),
COc1cc(CNC2CCCCCCC2)c(Br)cc1OCCO,8.85% (inactive),
Cc1nonc1NCn1nnc2ccccc21,2.44% (inactive),
N#CC(c1ccccc1)C1CCN(Cc2ccccc2)CC1 (centres undefined),71.6% (inactive),
Cc1cccc(/C(N)=N/OC(=O)c2ccc3c(c2)OCO3)c1,57.1% (inactive),
Clc1ccc(OCc2nc(-c3ccncc3)no2)c(Cl)c1,25% (inactive),
O=C(/C=C/c1ccco1)NC(=S)Nc1cc(-c2nc3ccccc3s2)ccc1Cl,-2.97% (inactive),
C/C(=N/NC(=S)Nc1ccccc1)c1ccc2c(c1)OCO2,4.43% (inactive),
O=C(COC(=O)c1ccc(F)cc1)NC1CC1,-26.2% (inactive),
CCCCNc1ncnc2c1cnn2-c1ccccc1,-0.0123% (inactive),
O=C(Cc1ccccc1)Nc1ccc(NC(=O)c2cccnc2)cc1,-13.4% (inactive),
CCCCCNC(=O)N[C@H](C(=O)O)C(C)C,56.2% (inactive),
CCc1ccc2[nH]c(=O)c(CN(CCN(CC)CC)C(=O)NC3CCCCC3)cc2c1,-34.4% (inactive),
COCCn1c(C)cc(C(=O)COc2ccc(N(C)S(=O)(=O)c3ccc(C)cc3)cc2)c1C,-1.71% (inactive),
CCCN(C(=O)c1cccc(S(=O)(=O)N2CCCc3ccccc32)c1)C1CCS(=O)(=O)C1 (centres undefined),-22.7% (inactive),
O=c1sc(/C=N/Nc2ccccc2)c(Cl)n1Cc1ccccc1,-13.4% (inactive),

SMILES,"activity change, positive = activation",Potency
CCCN1C(=O)SC(CC(=O)Nc2ccccc2C)C1=O (centres undefined),29.6% (inactive),
O=C(NC(=S)NCCc1ccccc1)C1CCCCC1,-17% (inactive),
c1ccc(-c2cn3c(n2)SCC3)cc1,-24.5% (inactive),
CC12CCC(C(=O)N(CSC(=S)N/N=C\c3ccccc3O)C1=O)C2(C)C (centres undefined),52% (inactive),
O=C(COC(=O)c1cn(-c2ccccc2)nc1-c1ccc(F)cc1)Nc1ncc(Cl)cc1Cl,13.6% (inactive),
Cc1ccc(Nc2nc(N)nc(CSc3nccn3C)n2)cc1,89% (inactive),
Cc1ccccc1CSc1ncc(C#N)c(N)n1,8.99% (inactive),
O=C(N/N=C/c1ccccc1O)C1CC(=O)N(c2ccc(Cl)cc2)C1 (centres undefined),24.7% (inactive),
Cc1ccc(/C=C2\SC(=S)N(CCCC(=O)Nc3nccs3)C2=O)cc1,-34.4% (inactive),
C#CCOc1ccc(/C=C2\SC(=S)N(Cc3cccnc3)C2=O)cc1,23.1% (inactive),
Cc1ccc2cc(CCNC(=O)c3ccco3)c(=O)[nH]c2c1C,82.1% (inactive),
Cc1ccc(C(=O)CC(=O)COc2ccc(Cl)cc2)cc1,90% (inactive),
CCOc1ccc2c(c1)C(=NNC(=O)c1ccncc1)c1cc(OCC)ccc1-2,-13% (inactive),
NNC(=O)c1cccc(COc2ccc(Br)cc2)c1,13.2% (inactive),
CC(=O)NC(=S)Nc1ccc(NC(=O)c2cccs2)cc1,-1.12% (inactive),
CC(=O)Oc1ccc(Cl)cc1/C=C/c1ccc2ccccc2n1,,23.1 µM (active)
CCc1ccc2c(CN(CC)Cc3nc4ccccc4c(=O)[nH]3)cc(=O)oc2c1,39.4% (inactive),
O=C(O)c1ccc(N/N=C/c2ccc3ncccc3c2)cc1,-33.2% (inactive),
CC(C)(C)NC(=O)C(c1ccc(Cl)cc1)N(CCO)C(=O)c1snc(C(N)=O)c1N (centres undefined),-9.98% (inactive),
